According to PubChem BioAssay (NCI):
About 83,000 compounds went through this panel and 20% of them were active in at least one assay; those are over-represented in the sample as a whole.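 Values shown are percent growth following 48 h exposure of cells in 96-well plates to a single concentration of compound; below 10 was considered active.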 Active and inactive are the calls of the source.

What was measured:
Test in all cases: NCI-60 one-dose screen, 48 h (100 = growth as untreated, 0 = no growth, -100 = all killed)
Settings in all cases: 10 µM unless noted
[1] = tested on: DU-145 prostate
[2] = tested on: K-562 leukemia
[3] = tested on: MALME-3M melanoma
[4] = tested on: MDA-MB-231 breast
[5] = tested on: RXF 393 renal
[6] = tested on: SF-268 CNS
[7] = tested on: SF-295 CNS
[8] = tested on: SF-539 CNS
[9] = tested on: UACC-257 melanoma
[10] = tested on: M14 melanoma
[11] = tested on: HT29 colon
[12] = tested on: SNB-75 CNS
[13] = tested on: SNB-19 CNS
[14] = tested on: U251 CNS
[15] = tested on: PC-3 prostate
[16] = tested on: SK-MEL-5 melanoma
[17] = tested on: UACC-62 melanoma
[18] = tested on: LOX IMVI melanoma
[19] = tested on: SK-MEL-28 melanoma

Measured: growth

CCCCCCCCCCCCCCCCCCNC(=S)N/N=C/c1ccc(OC)c(OC)c1
inactive: [1] 102% | [2] 98.8% | [3] 87.4% | [4] 92.7% | [5] 110% | [6] 98.7% | [7] 95.7% | [8] 93.6% | [9] 100% | [10] 104% | [11] 99.9% | [12] 88.2% | [13] 94% | [14] 90.1% | [15] 92.1% | [16] 95.3% | [17] 86.1% | [18] 95.2% | [19] 100%

Cc1cccc([N+](=O)[O-])c1I
inactive: [1] 116% | [2] 141% | [3] 116% | [4] 102% | [5] 111% | [6] 105% | [7] 101% | [8] 105% | [9] 96.7% | [10] 108% | [11] 106% | [12] 94.9% | [13] 106% | [15] 85.5% | [16] 109% | [17] 107% | [18] 101% | [19] 114%

O=C(N/N=C/c1ccc([N+](=O)[O-])cc1)c1ccc(Br)o1
inactive: [1] 126% | [2] 114% | [3] 106% | [4] 113% | [5] 90.3% | [6] 111% | [7] 83% | [8] 97.8% | [9] 107% | [10] 107% | [11] 106% | [13] 90.2% | [14] 101% | [15] 87.1% | [16] 95.8% | [17] 99.6% | [18] 98% | [19] 110%

O=C(COc1cccc(/C=C2\Oc3ccccc3C2=O)c1)c1ccc([N+](=O)[O-])cc1
inactive: [1] 111% | [2] 70.7% | [3] 108% | [4] 72.6% | [5] 97.6% | [6] 96.2% | [7] 197% | [8] 97.4% | [9] 97.6% | [10] 100% | [11] 108% | [12] 81.7% | [13] 91.3% | [14] 93.6% | [15] 86.6% | [16] 99% | [17] 72.2% | [18] 88.6% | [19] 135%

C[N+](C)(C)c1ncnc2[n-]cnc12
active: [9] -29.9%
inactive: [1] 99% | [2] 101% | [3] 98.3% | [4] 86.5% | [5] 97% | [6] 91% | [7] 88.7% | [8] 89.5% | [10] 89.9% | [11] 104% | [12] 82.1% | [13] 91.2% | [15] 92% | [16] 90.1% | [17] 83.2% | [18] 75.5% | [19] 94.6%

CCOc1cccc2c(NC(C)CCCN(CC)CC)c(C)cnc12 (stereo unspecified)
inactive: [1] 110% | [2] 101% | [3] 116% | [4] 78.7% | [5] 102% | [6] 87.6% | [7] 109% | [8] 102% | [9] 108% | [10] 104% | [11] 85.1% | [13] 102% | [14] 103% | [15] 85.9% | [16] 108% | [17] 108% | [18] 90.2% | [19] 126%

Nc1nc(Cl)c2ncn(Cc3cc4c(cc3I)OCO4)c2n1
active: [11] 9.61%
inactive: [1] 52.8% | [2] 15.9% | [3] 63.7% | [4] 40.9% | [5] 66.3% | [6] 62.1% | [7] 42.5% | [8] 46.5% | [9] 81.4% | [10] 76% | [12] 73.5% | [13] 61.9% | [14] 53.5% | [15] 39.1% | [16] 72% | [17] 45.7% | [18] 11.8% | [19] 87.7%

COc1ccc2nc3cc(Cl)ccc3c(Nc3ccc(O)c(CN4CCCC4)c3)c2c1
inactive: [4] 11.7% | [6] 38.5% | [12] 31.5% | [13] 62.5% | [15] 24.2% | [16] 41.1% | [17] 51.9% | [19] 82.9%
active: [1] -9.64% | [2] -6.52% | [3] -86.6% | [5] -84% | [7] 8.91% | [8] -87.4% | [9] -81.1% | [10] -83.2% | [11] -22.8% | [14] 0.559% | [18] -68.6%

CCCSc1nc(N)nc2nc[nH]c12
inactive: [1] 119% | [2] 90.5% | [3] 249% | [4] 104% | [5] 107% | [6] 108% | [7] 120% | [8] 95.6% | [9] 105% | [10] 96% | [11] 112% | [12] 108% | [13] 102% | [15] 99.4% | [16] 101% | [17] 87.6% | [18] 99.3% | [19] 126%
